An excerpt weighted towards active compounds, which were near 1.2% of everything screened.
NSD2 HMT inh – blocks human histone methyltransferase NSD2; 310,000 tested, 0.54% active; NSD2 peptide methylation, AlphaScreen, 120 min; inhibition, % at 12.5 µM; in the data active = inhibition above about 50%
PglD inh – inhibitors of Campylobacter jejuni PglD acetyltransferase. 360,000 tested, 0.098% active. purified PglD enzyme, DTNB colorimetric CoA detection. inhibition, % at 12.5 µM; in the data active = inhibition above about 16%, passing the limit was not always enough
miR-122 sensor – blocks miR-122 activity in Huh7 sensor cells; 340,000 tested, 0.3% active; activation (reporter increase), % at 12.5 µM; Huh7 miR-122 Renilla luciferase sensor, 48 h; neutral wells = 0, positive control = 100;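 active = mean replicate activation score at least 90 and every replicate individually at or above 90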;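 also: higher luciferase means less miR-122 activity so hits act as miR-122 inhibitors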
Statin myotox sup – suppressors of simvastatin-induced myotoxicity in C2C12 myotubes. ATP luminescence, 48 h; scaled: DMSO 0, geranylgeraniol control 100. rescue of ATP level, % at 7.49 µM. 330,000 tested, 0.78% active;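 active = mean ATP rescue above about 67%, or every replicate alone reaching that limit, limit read from the data, passing the limit was not always enough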;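 also: myotubes were challenged with 10 µM simvastatin during compound exposure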
AlphaScreen art – counter-screen for NSD2 inhibitors: AlphaScreen artifacts | AC35, µM (doses to about 10 µM) | 1,500 tested, 9.4% active | AlphaScreen artifact counterscreen, preloaded methylated H4 peptide | shares compounds with NSD2 HMT inh; call rule not given here
Large screens that a line does not name were inactive (follow-up assays come after a bar, where shown).

COc1ccccc1CNS(=O)(=O)c1ccc(-n2cnnn2)c(C)c1	none (no result: miR-122 sensor)
Cc1noc(C)c1NC(=O)Nc1cccc2c1O[C@@H](CN(C)C(=O)Nc1ccc(F)cc1)[C@@H](C)CN([C@@H](C)CO)C2=O	none (no result: NSD2 HMT inh, PglD inh, Statin myotox sup)
C[C@@H]1CCCCO[C@@H](CN(C)C(=O)Nc2ccc(F)cc2)[C@H](C)CN([C@@H](C)CO)C(=O)c2cc(NC(=O)Nc3ccc4c(c3)OCO4)ccc2O1	none (no result: NSD2 HMT inh)
O=C(Cc1ccccc1Cl)NC1(O)C(=O)c2ccccc2C1=O	NSD2 HMT inh 93.7 | AlphaScreen art inactive
COc1ccccc1N1CCN(C2CCN(C(=O)c3cccc(F)c3)CC2)CC1	NSD2 HMT inh 59.0 (no result: PglD inh, miR-122 sensor, Statin myotox sup) | AlphaScreen art inactive
C[C@@H]1CN([C@H](C)CO)C(=O)c2cc(C#Cc3ccc(F)cc3)cnc2O[C@H]1CN(C)S(C)(=O)=O	none (no result: NSD2 HMT inh)
CC(C(=O)O)N1C(=O)/C(=C/C=C/c2ccco2)SC1=S (configuration not stated)	NSD2 HMT inh 176 | AlphaScreen art 4.3µM
Cc1ccc(S(=O)(=O)Nc2ccc3c(c2)C(=O)N([C@@H](C)CO)C[C@H](C)[C@H](CN(C)C(=O)NC(C)C)OCCCC[C@H](C)O3)cc1	none (no result: NSD2 HMT inh, Statin myotox sup)
Cc1ccc(NC(=O)CN2C(=O)N/C(=C/c3cc(C)n(-c4cccc(C(=O)O)c4)c3C)C2=O)cc1	NSD2 HMT inh 76.7 (no result: PglD inh, miR-122 sensor, Statin myotox sup) | AlphaScreen art inactive
COCCN(C(=O)CNC(=O)c1ccco1)C(C(=O)NC1CCCC1)c1ccc(OC)cc1 (configuration not stated)	NSD2 HMT inh 110 | AlphaScreen art inactive
C[C@H](CO)N1C[C@H](C)[C@@H](CN(C)C(=O)Nc2ccc3c(c2)OCO3)OCCCC[C@H](C)Oc2ccc(NC(=O)Nc3ccccc3)cc2C1=O	none (no result: NSD2 HMT inh, Statin myotox sup)
C[C@H](CO)N1C[C@H](C)[C@@H](CN(C)S(=O)(=O)c2ccc(F)cc2)Oc2ccc(NC(=O)CCN3CCOCC3)cc2CC1=O	none (no result: NSD2 HMT inh)
Cc1nnsc1C(=O)NNS(=O)(=O)c1cc(C(F)(F)F)cc(C(F)(F)F)c1	none (no result: PglD inh)
Cc1ccc(S(=O)(=O)N(C)C[C@@H]2Oc3ccc(NC(=O)NC4CCCCC4)cc3CC(=O)N([C@@H](C)CO)C[C@H]2C)cc1	none (no result: NSD2 HMT inh)
CCCNC(=O)C[C@@H]1C[C@H]2c3cc(NC(=O)Nc4ccc(F)cc4)ccc3O[C@H]2[C@@H](CO)O1	none (no result: NSD2 HMT inh)
O=C(c1ccccc1)c1ccccc1	none (no result: NSD2 HMT inh)
O=C(CCN1C(=O)/C(=C\c2ccco2)SC1=S)Nc1ccc(C(=O)O)c(O)c1	NSD2 HMT inh 111.1 (no result: miR-122 sensor) | AlphaScreen art inactive
Cc1ccc(NC(=O)CN2C(=O)N/C(=C\c3cccn3-c3cccc(C(=O)O)c3)C2=O)cc1	none
C[C@H](CO)N1C[C@H](C)[C@@H](CN(C)Cc2ccc(C(F)(F)F)cc2)Oc2c(NC(=O)Nc3ccc(F)cc3)cccc2C1=O	none (no result: NSD2 HMT inh)
COC(=O)CN1C(=O)C(C)(C)Oc2ccc(C(=O)Nc3ccccc3F)cc21	none (no result: miR-122 sensor)
O=C(C1CCCC1)N1C[C@@H]2[C@H](c3ccccc31)[C@H](CO)N2C(=O)c1cccnc1	none (no result: NSD2 HMT inh)
COc1ccc(-c2ccc(C(c3c(C)[nH][nH]c3=O)c3c(C)[nH][nH]c3=O)o2)c([N+](=O)[O-])c1	NSD2 HMT inh 124 (no result: PglD inh, Statin myotox sup) | AlphaScreen art inactive
C[C@@H]1CN([C@H](C)CO)C(=O)Cc2cc(NC(=O)c3ccncc3)ccc2O[C@H]1CN(C)Cc1ccc(Cl)c(Cl)c1	none (no result: NSD2 HMT inh)
CCOC(=O)c1ccc(S(=O)(=O)N2CCN(c3ccccn3)CC2)cc1	NSD2 HMT inh 50.6 | AlphaScreen art inactive
Oc1ccc(NCc2cccc(OCc3ccc(F)cc3)c2)cc1	NSD2 HMT inh 58.6 (no result: PglD inh, miR-122 sensor, Statin myotox sup) | AlphaScreen art inactive
O=C(CCC(=O)Nc1ccc(F)cc1)N/N=C/c1cccc(Br)c1	none
O=C(CC(=O)Nc1ccc(Cl)cc1)N/N=C\c1cccc(F)c1	NSD2 HMT inh 113 | AlphaScreen art inactive
Cc1noc(C)c1S(=O)(=O)Nc1ccc2c(c1)C(=O)N([C@@H](C)CO)C[C@@H](C)[C@H](CN(C)C)OCCCC[C@@H](C)O2	none (no result: NSD2 HMT inh, Statin myotox sup)
CCCC#Cc1ccc2c(c1)O[C@@H](CN(C)C(=O)COC)[C@@H](C)CN([C@H](C)CO)S2(=O)=O	none (no result: NSD2 HMT inh)
C/C(C/C(C)=C1/SC(=S)NC1=O)=C1\SC(=S)NC1=O	NSD2 HMT inh 132 (no result: PglD inh, miR-122 sensor, Statin myotox sup) | AlphaScreen art inactive
COc1ccc(-c2cc(C#N)nc(Cl)n2)cc1	none (no result: PglD inh, miR-122 sensor, Statin myotox sup)
Cc1ccccc1NC(=O)CN1C(=O)CSc2ccccc21	none
CC1=NN(c2ccccc2)C(=O)C1C=Nc1ccccc1O (configuration not stated)	none (no result: PglD inh)
C[C@H](CO)N1C[C@H](C)[C@@H](CN(C)Cc2ccncc2)Oc2ccc(NC(=O)Cn3cnnn3)cc2CC1=O	none (no result: NSD2 HMT inh)
CC(C(=O)Nc1ccc(O)cc1C(=O)O)N1C(=O)/C(=C\c2cccs2)SC1=S (configuration not stated)	NSD2 HMT inh 83 | AlphaScreen art inactive
Cc1ccc(S(=O)(=O)N(C)C[C@H]2Oc3ccc(NC(=O)Nc4ccc5c(c4)OCO5)cc3C(=O)N([C@H](C)CO)C[C@@H]2C)cc1	none (no result: NSD2 HMT inh)
Cc1ccc(S(=O)(=O)/N=C2\C=C(Nc3cccc(C(=O)O)c3)C(=O)c3ccccc32)cc1	NSD2 HMT inh 171.8 | AlphaScreen art inactive
Cc1ccc(S(=O)(=O)N(C)C[C@@H]2OCCCC[C@H](C)Oc3ccc(NS(C)(=O)=O)cc3C(=O)N([C@H](C)CO)C[C@@H]2C)cc1	none (no result: NSD2 HMT inh, Statin myotox sup)
Cn1c(CSCc2ccccc2)nnc1SCC(=O)Nc1nccs1	NSD2 HMT inh 120 | AlphaScreen art inactive
O=C1NC2=C(CCc3ccccc32)C(c2ccccc2)N1 (configuration not stated)	NSD2 HMT inh 93 (no result: Statin myotox sup) | AlphaScreen art inactive
O=C1/C(=C/c2ccc(O)c(O)c2)SC(=S)N1Nc1ccccc1	NSD2 HMT inh 88 (no result: PglD inh, miR-122 sensor, Statin myotox sup) | AlphaScreen art 2.4µM
O=C(C[C@@H]1CC[C@H](NC(=O)C2CCOCC2)[C@@H](CO)O1)NCc1ccccc1Cl	none (no result: NSD2 HMT inh)
CS(=O)(=O)Nc1ccc2c(c1)[C@H]1C[C@@H](CC(=O)N3CCc4ccccc4C3)O[C@H](CO)[C@H]1O2	none (no result: NSD2 HMT inh)
CCC(=O)N1CCCCN2[C@H](C1)[C@@H](c1ccc(C#Cc3ccccc3F)cc1)[C@@H]2CO	none (no result: NSD2 HMT inh)
COc1ccccc1CNC(=O)C[C@@H]1C[C@@H]2c3cc(NC(=O)c4ccc5c(c4)OCO5)ccc3O[C@@H]2[C@@H](CO)O1	none (no result: NSD2 HMT inh)
NS(=O)(=O)c1ccc(CNC(=O)CCCSc2ccccc2)cc1	NSD2 HMT inh 82 (no result: PglD inh) | AlphaScreen art inactive
O=C(OCc1cnc(Cl)s1)c1cccs1	NSD2 HMT inh 52.2 | AlphaScreen art inactive
COC(=O)N1C(=O)[C@@](c2ccc(Cl)cc2)(C(C)C)N1C(=O)OC	none (no result: PglD inh, miR-122 sensor, Statin myotox sup)
O=C(Oc1ccc2ccc(O)cc2c1)c1ccccc1F	none (no result: PglD inh, miR-122 sensor, Statin myotox sup)
COC(=O)c1ccccc1NC1=C/C(=N\S(=O)(=O)c2ccc(C(=O)O)cc2)c2ccccc2C1=O	NSD2 HMT inh 151.2 | AlphaScreen art 8.09µM
O=C(CN1CCOCC1)NCCNC(=O)CN1CCOCC1	NSD2 HMT inh 60.0 | AlphaScreen art inactive
